We go through nine compounds from PubChem BioAssay.

The source made the active and inactive calls.

A short description of test [1]: small molecules captured by biotinylated probe aFSTL3 – biochemical, small-molecule microarray, fluorescence 635/667, stem cell growth factor project, primary screen (AID 1064).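 Note: measures binding of the biotinylated anti-FSTL3 antibody to printed compounds.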 The conditions noted are these: higher = more signal.
The nature of test [2]: binders from COS7 lysate, DM2A8 probe, primary screen, torsin A project, cell lysate, small-molecule microarray, fluorescence 635/667 (AID 1065). The conditions noted are these: higher = more signal, COS7 lysate expressing mutant human TOR1A.
Test [3] in a line: small molecules captured by biotinylated probe aFGF2 – biochemical, small-molecule microarray, fluorescence 635/667, stem cell growth factor project, primary screen (AID 1067).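 Note: measures binding of biotinylated aFGF2 protein to printed compounds on slides; z-score merges feature fluorescence and signal-to-noise across triplicate slides.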 Particulars: higher = more signal.
The nature of test [4]: small molecules captured by biotinylated probe aFGF10 – biochemical, small-molecule microarray, fluorescence 635/667, stem cell growth factor project, primary screen (AID 1071).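 Note: score merges 667 nm spot intensity and signal to noise from triplicate slides.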 Particulars: higher = more signal.
Test [5] addresses Neurogenic locus notch homolog protein 2 (Homo sapiens) (UniProt Q04721). The test can be described thus: small molecules binding Notch2 protein – biochemical, small-molecule microarray, 635 nm fluorescence, stem cell growth factors, primary screen (AID 1073). Particulars: higher = more signal.
Test [6] deals with Pro-neuregulin-1, membrane-bound isoform (Homo sapiens) (UniProt Q02297). The test can be described thus: small molecules binding neuregulin-1 protein – biochemical, small-molecule microarray, fluorescence 635/667, psychiatric disease protein project, primary screen (AID 1075).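 Note: score combines 667 nm spot fluorescence with signal to noise.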 The conditions noted are these: NRG1 binding, 635 nm fluorescence, higher = more signal.
Sequence of Pro-neuregulin-1, membrane-bound isoform (Homo sapiens) (Q02297 whole entry, looked up, the tested form may be a part, canonical isoform): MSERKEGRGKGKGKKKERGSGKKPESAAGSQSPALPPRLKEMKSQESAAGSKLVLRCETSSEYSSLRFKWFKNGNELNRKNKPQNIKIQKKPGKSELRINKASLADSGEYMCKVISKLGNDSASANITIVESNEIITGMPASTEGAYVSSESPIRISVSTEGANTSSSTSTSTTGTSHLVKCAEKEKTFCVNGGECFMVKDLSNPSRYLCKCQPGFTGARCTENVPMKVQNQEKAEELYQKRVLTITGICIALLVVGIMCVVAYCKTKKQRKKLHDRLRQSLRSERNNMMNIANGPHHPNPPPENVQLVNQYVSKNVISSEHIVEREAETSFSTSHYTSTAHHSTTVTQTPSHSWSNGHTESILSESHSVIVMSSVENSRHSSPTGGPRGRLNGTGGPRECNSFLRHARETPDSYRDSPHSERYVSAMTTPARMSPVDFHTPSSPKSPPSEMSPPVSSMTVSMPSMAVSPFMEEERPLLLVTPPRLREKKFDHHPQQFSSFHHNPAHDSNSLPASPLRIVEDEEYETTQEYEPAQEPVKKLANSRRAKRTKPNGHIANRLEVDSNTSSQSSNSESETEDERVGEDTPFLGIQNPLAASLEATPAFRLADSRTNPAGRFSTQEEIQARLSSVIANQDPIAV
Test [7] has as its system Neuregulin-1 EGF-like domain. Briefly: small molecules binding NRG1 EGF domain – biochemical, small-molecule microarray, 635 nm fluorescence, primary screen (AID 1081).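 Note: binding of the protein to compounds printed on small-molecule microarray slides.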 Particulars: higher = more signal.
A short description of test [8]: FRG1 expression reporter modulators in myotubes – cell-based, C2C12 myotubes, firefly/Renilla luciferase, luminescence, FRG1 inhibition for FSHD, primary screen (AID 1084). The conditions noted are these: FRG1 promoter luciferase, higher = more signal, called active from +8 up or from −8 down.
Test [9] can be described thus: small molecules captured by biotinylated probe aFST – biochemical, small-molecule microarray, fluorescence 635/667, stem cell growth factor project, primary screen (AID 1086).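 Note: score merges 667 nm fluorescence with signal-to-noise of each printed compound spot.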 Particulars: higher = more signal.
Test [10] is described as follows: binders of probe aHhip on microarray, primary screen, stem cell growth factor project, biochemical, small-molecule microarray, fluorescence 635/667 (AID 1087).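 Note: score merges spot fluorescence at 667nm with spot signal to noise ratio.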 Particulars: higher = more signal.
For test [11], the system named is PRMT1 (protein arginine N-methyltransferase 1). The test can be described thus: small molecules binding arginine methyltransferase PRMT1 – biochemical, small-molecule microarray, 635 nm fluorescence, primary screen (AID 1088).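 Note: binding of Prmt1 protein to compounds spotted on small-molecule microarray slides.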 Particulars: higher = more signal.
Test [12] is described as follows: growth effects on S. cerevisiae YJM789 – YJM789 clinical isolate, OD600, 24 h, basal, primary screen (AID 1089).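 Note: growth of clinical yeast isolate S. cerevisiae YJM 789 seeded 1000 cells per well; test concentration not given here.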 The conditions noted are these: higher = more signal, called active from +8 up or from −8 down.
A short description of test [13]: S. pombe growth modifiers, basal conditions – strain 972, OD600, 24 h, no modulator, primary screen (AID 1090).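 Note: basal condition with compound alone and no growth modifier present; test concentration not given here.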 Particulars: S. pombe 972 growth, higher = more signal, called active from +8 up or from −8 down.
Test [14] is described as follows: budding yeast growth modifiers under rapamycin – strain BY4716, OD600, 96 h, primary screen (AID 1091). Note: test concentration not given here. The conditions noted are these: S. cerevisiae BY4716 + rapamycin, higher = more signal, called active from +8 up or from −8 down.
Test [15] has as its target Torsin-1A-interacting protein 2 (Homo sapiens) (UniProt Q8NFQ8). Briefly: small molecules binding lysate-expressed LULL1 – cell lysate, human LULL1 lysate, 635/667 nm fluorescence, primary screen (AID 1092).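 Note: probe is lysate of COS7 cells overexpressing human LULL1; score merges per-feature 667 nm fluorescence with signal-to-noise.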 The conditions noted are these: small-molecule microarray, hLULL1 lysate binding, 635 nm fluorescence; higher = more signal.
Test [16] is described as follows: optical density change of DRC41 E. coli – strain DRC41, OD650, 24 h, E. coli filamentation project, primary screen (AID 1093).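 Note: MC1000 strain lacking acrAB efflux and sulA so SOS filamentation is blocked; test concentration not given here.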 Particulars: E. coli DRC41 growth, higher = more signal, called active from +8 up or from −8 down.
A short description of test [17]: probe aLefty2 binding to arrayed compounds – biochemical, biotinylated probe, 635/667 nm fluorescence, primary screen (AID 1094).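 Note: score merges spot fluorescence near 667 nm with spot signal-to-noise ratio.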 Particulars: small-molecule microarray, higher = more signal.
Test [18] relates to Noggin (protein binding on small-molecule microarray). Briefly: small molecules binding Noggin protein – biochemical, 635/667 nm fluorescence, primary screen (AID 1095).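 Note: score merges 667 nm feature fluorescence with signal to noise over triplicate slides.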 Particulars: 635 nm fluorescence, higher = more signal.
In test [19] the target is Neurogenic locus notch homolog protein 3 (Homo sapiens) (UniProt Q9UM47). The test can be described thus: small molecules binding NOTCH3 protein – biochemical, 635/667 nm fluorescence, primary screen (AID 1096). The conditions noted are these: small-molecule microarray, 635 nm fluorescence, higher = more signal.
The nature of test [20]: probe aEGFR binding to arrayed compounds – biochemical, biotinylated probe, 635/667 nm fluorescence, primary screen (AID 1097).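 Note: probe is a biotinylated anti-EGFR antibody binding compounds printed on slides; score combines fluorescence near 667 nm and signal to noise of each spot.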 The conditions noted are these: small-molecule microarray, higher = more signal.

Sequence of Neurogenic locus notch homolog protein 2 (Homo sapiens) (Q04721 whole entry, looked up, canonical isoform): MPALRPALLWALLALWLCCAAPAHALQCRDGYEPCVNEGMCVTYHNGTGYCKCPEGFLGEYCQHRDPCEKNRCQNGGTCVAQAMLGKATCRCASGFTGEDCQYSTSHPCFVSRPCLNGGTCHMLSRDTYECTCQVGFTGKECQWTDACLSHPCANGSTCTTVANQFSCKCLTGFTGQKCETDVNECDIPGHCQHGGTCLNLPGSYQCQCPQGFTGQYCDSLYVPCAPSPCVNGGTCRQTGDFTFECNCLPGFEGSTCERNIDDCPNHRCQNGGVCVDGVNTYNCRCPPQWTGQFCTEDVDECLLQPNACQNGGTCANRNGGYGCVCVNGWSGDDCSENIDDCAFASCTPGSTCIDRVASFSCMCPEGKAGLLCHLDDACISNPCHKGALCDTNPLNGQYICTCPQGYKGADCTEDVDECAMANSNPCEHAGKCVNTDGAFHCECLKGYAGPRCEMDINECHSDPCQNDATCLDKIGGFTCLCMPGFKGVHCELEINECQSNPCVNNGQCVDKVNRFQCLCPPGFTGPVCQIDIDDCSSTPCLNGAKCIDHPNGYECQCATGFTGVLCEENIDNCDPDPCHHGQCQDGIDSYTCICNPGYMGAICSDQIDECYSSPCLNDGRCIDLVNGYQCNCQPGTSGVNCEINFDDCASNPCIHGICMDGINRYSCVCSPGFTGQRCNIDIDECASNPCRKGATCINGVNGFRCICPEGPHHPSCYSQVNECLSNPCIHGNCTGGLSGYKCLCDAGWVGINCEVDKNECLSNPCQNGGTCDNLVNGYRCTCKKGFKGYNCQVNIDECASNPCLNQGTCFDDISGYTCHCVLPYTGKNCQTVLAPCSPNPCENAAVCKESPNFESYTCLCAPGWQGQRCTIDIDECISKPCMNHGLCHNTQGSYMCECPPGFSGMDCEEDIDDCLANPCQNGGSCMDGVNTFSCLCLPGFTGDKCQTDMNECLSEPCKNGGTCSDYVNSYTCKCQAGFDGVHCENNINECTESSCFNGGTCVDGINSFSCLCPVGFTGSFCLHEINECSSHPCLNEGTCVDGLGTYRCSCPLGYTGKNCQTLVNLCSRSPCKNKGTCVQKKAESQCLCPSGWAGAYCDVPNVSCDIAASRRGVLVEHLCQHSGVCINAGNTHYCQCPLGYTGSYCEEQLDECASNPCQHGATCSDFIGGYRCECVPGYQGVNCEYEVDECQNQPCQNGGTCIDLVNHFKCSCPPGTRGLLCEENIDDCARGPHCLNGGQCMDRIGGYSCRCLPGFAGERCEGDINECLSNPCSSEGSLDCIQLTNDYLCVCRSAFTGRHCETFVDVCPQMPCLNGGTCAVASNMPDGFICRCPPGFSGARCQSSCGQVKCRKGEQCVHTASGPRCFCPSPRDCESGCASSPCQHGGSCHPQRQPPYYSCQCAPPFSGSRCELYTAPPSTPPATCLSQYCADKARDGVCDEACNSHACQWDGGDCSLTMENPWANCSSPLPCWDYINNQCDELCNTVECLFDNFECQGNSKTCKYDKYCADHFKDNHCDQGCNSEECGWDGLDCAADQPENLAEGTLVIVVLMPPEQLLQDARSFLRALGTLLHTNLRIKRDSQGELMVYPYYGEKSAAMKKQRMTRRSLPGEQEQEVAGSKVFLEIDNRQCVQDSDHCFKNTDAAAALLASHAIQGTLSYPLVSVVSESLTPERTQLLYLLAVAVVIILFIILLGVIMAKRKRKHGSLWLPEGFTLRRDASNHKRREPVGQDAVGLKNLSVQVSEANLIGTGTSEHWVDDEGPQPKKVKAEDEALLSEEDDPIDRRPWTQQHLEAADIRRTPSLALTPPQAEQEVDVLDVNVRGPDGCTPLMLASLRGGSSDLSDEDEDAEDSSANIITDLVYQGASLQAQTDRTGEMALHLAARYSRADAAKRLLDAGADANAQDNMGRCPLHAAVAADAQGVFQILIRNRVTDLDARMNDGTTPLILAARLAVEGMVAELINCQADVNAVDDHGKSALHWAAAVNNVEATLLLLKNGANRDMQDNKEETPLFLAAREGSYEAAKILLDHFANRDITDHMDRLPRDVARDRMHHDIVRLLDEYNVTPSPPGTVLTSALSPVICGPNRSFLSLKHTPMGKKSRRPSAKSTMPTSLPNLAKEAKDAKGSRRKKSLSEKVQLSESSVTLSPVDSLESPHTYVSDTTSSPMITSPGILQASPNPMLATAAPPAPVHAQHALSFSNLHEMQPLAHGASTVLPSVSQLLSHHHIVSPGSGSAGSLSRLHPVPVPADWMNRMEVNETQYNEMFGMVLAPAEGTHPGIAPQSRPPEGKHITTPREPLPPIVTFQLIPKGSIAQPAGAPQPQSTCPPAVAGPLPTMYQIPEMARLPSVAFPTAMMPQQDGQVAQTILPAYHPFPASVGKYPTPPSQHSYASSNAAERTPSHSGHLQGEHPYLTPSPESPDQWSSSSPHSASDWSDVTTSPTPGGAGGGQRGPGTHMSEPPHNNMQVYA
Sequence of Torsin-1A-interacting protein 2 (Homo sapiens) (Q8NFQ8 whole entry, looked up): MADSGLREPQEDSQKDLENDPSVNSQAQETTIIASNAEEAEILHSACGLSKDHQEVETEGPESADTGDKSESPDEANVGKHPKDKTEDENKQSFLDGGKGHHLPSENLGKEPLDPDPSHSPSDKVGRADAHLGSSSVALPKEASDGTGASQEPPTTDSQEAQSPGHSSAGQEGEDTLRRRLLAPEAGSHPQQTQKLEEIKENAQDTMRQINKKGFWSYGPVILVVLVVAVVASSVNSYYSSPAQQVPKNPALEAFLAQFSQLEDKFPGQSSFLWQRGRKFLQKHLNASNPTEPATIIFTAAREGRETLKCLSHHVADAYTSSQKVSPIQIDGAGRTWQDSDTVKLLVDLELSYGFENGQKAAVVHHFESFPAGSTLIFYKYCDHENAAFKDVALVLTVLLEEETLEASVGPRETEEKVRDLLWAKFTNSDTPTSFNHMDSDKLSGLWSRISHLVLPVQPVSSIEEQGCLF

`O=C1c2ccccc2[C@](Cc2ccccc2I)(C(=O)NC2CC2)[C@H](c2ccc(CO)cc2)N1C1CCCCC1`: the composite z-score in test [1] is -0.0129; in test [2], 0.677; in test [3], -0.0989; in test [4], 0.418; in [5] it was 1.48; in test [6], 1.62. Moreover, the composite z-score was 1.41 in [7]; 1.37 in test [9]; -0.926 in [10]; 1.56 in test [11]; 2.38 in test [15]; -0.224 in [17]. Also, the composite z-score is 0.62 in test [18], 1.05 in [19] and -0.36 in [20]. Further, the z-score is -4.4 (inactive) in test [8]; 1.13 (inactive) in [12]; 0.525 (inactive) in [13]; 2.36 (inactive) in test [14]; 0.257 (inactive) in [16].
As for `C=CC[C@@]1(C(=O)N(C)C)N=C(c2ccc(OCCCO)cc2)O[C@@H]1c1ccccc1N=[N+]=[N-]`, the composite z-score came to 1.12 in test [1]; 1.72 in test [2]; 0.0732 in test [3]; 0.622 in [4]; 0.984 in test [5]; 1.52 in test [6]. The composite z-score is 1.29 in test [7]; 1.21 in test [9]; 0.011 in test [10]; 1.55 in test [11]; 3.57 in test [15]; 0.193 in test [17]. For the same compound, the figures for the composite z-score in test [18], in test [19] and in test [20] were 1.07, 1.06 and 0.276, respectively. Further, the z-score was 2.35 (inactive) in [8]; -0.431 (inactive) in test [12]; -0.0481 (inactive) in [13]; -0.0865 (inactive) in test [14]; 0.724 (inactive) in [16].
For `[N-]=[N+]=Nc1ccccc1C[C@]1(C(=O)NCC(O)CO)N=C(c2ccc(OCCCO)cc2)O[C@H]1c1ccccc1N=[N+]=[N-]` (stereo not given in full), the composite z-score amounted to 0.722 in [1]; 0.0264 in [2]; 0.056 in test [3]; 0.33 in [4]; 0.379 in test [5]; 1.45 in [6]. The composite z-score is 0.753 in [7]; 0.375 in [9]; -0.0994 in [10]; -0.918 in test [11]; 2.98 in test [15]; 0.334 in [17]. The composite z-score is -0.609 in test [18], 0.203 in test [19] and 0.383 in test [20]. Also, the z-score was -0.516 (inactive) in test [8]; 0.637 (inactive) in test [12]; -0.824 (inactive) in test [13]; 0.0558 (inactive) in test [14]; 0.774 (inactive) in test [16].
`C=CCNC(=O)[C@@H]1[C@H]2C(=O)O[C@H](c3ccccc3)[C@H](c3ccccc3)N2[C@H](c2ccccc2OCCO)[C@@]12C(=O)N(C(=O)OCCOC)c1ccc(C#CCNC(N)=O)cc12`: the composite z-score in test [1] is -0.14; in test [2], 0.428; in test [3], -0.0864; in test [4] it was 0.354; in test [5] it was 0.524; in [6] it was 1.27. Moreover, the composite z-score in test [7] was 0.958; in test [9] it was -0.0306; in test [10], 0.251; in test [11], 1.46; in test [15] it was 2.85; in test [17], 0.0395. Further, the composite z-score in [18] is 0.61; in [19], 1.12; in test [20], 0.0149. The z-score in test [8] is -0.623 (inactive); in test [12], 1.11 (inactive); in test [13] it was 0.731 (inactive); in test [14], 2.72 (inactive); in test [16], -0.395 (inactive).
`Cc1ccc(S[C@]2(C(=O)NCCN3CCOCC3)CC(=O)N(Cc3ccccc3)[C@@H]2c2ccc(CO)cc2I)cc1`: the composite z-score in test [1] is 1.09; in [2], -0.883; in test [3], -0.0564; in test [4] it was -0.165; in test [5] it was -1.51; in test [6] it was 0.742. The composite z-score in test [7] was 1.49; in test [9] it was -0.39; in test [10], -0.0645; in test [11] it was 0.01; in [15], 2.07; in test [17], 0.0769. Further, the composite z-score in [18] was -1.57; in test [19], -0.791; in [20], -0.378. Also, the z-score in test [8] was -0.456 (inactive); in test [12] it was -0.605 (inactive); in [13] it was -3 (inactive); in [14], 0.576 (inactive); in [16], -1.17 (inactive).
As to `CCOC(=O)[C@H]1C/C=C/C[C@H](C(=O)OCC)C(=O)O[C@H]2[C@@H](OC)O[C@H](CO)[C@@H](OC(=O)Nc3ccc(C#N)cc3)[C@@H]2OC1=O`, the composite z-score was 0.0283 in test [1]; -0.317 in [2]; -0.0414 in test [3]; 0.287 in [4]; -0.194 in test [5]; 1.39 in test [6]. The composite z-score in [7] is 1.02; in test [9], 0.143; in test [10], -0.119; in [11], 0.595; in [15], 2.36; in [17], -0.162. Besides, the composite z-score in test [18] was 0.0435; in test [19], 0.466; in [20], -0.382. Besides, the z-score was -0.1 (inactive) in [8]; -1.87 (inactive) in [12]; -1.11 (inactive) in [13]; 32.1 (active) in [14]; 1.92 (inactive) in test [16].
Regarding `COCCOC(=O)N1C(=O)[C@@]2(c3cc(C#Cc4ccc(OC)cc4)ccc31)[C@H](c1ccccc1OCCO)N1[C@H](c3ccccc3)[C@H](c3ccccc3)OC(=O)[C@H]1[C@@H]2C(=O)N1CCN(c2ncccn2)CC1`, the composite z-score in [1] is -0.173; in test [2], 0.489; in test [3] it was -0.0336; in test [4], 0.619; in test [5] it was 0.568; in test [6], 0.4. For the same compound, the composite z-score in test [7] was 1.23; in [9], 0.172; in [10], -0.0618; in test [11], 1.35; in test [15], 2.22; in [17], -0.115. The composite z-score is 0.936 in test [18], 0.836 in test [19] and -0.058 in test [20]. The z-score was -1.23 (inactive) in [8]; 3.34 (inactive) in test [12]; 1.95 (inactive) in test [13]; 7.23 (inactive) in test [14]; 0.579 (inactive) in [16].
Consider `CCOC(=O)[C@H]1C/C=C/C[C@H](C(=O)OCC)C(=O)O[C@H]2[C@@H](OC)O[C@H](CO)[C@@H](OC(=O)Nc3cccc(F)c3)[C@@H]2OC1=O`, for which the composite z-score in [1] is -0.621; in test [2] it was -0.125; in test [3] it was -0.0766; in test [4] it was 0.39; in test [5] it was 0.196; in [6], 1.21. The composite z-score in test [7] was 1.15; in test [9], 0.0218; in test [10] it was -0.444; in [11] it was 1.11; in [15], 2.94; in test [17], -0.162. The composite z-score was 0.719 in [18], 1.02 in test [19] and -0.2 in test [20]. Moreover, the z-score in test [8] is 0.15 (inactive); in test [12], 1.52 (inactive); in test [13], 0.268 (inactive); in test [14], 22.2 (active); in [16], -0.168 (inactive).
Regarding `CC(C)OC(=O)C=C1C[C@@H](c2ccccc2C(F)(F)F)O[C@@H](c2ccccc2C(F)(F)F)O1`, the composite z-score was -0.173 in [1]; -0.11 in [2]; -0.0924 in test [3]; -0.443 in test [4]; 0.647 in test [5]; 0.113 in test [6]. Besides, the composite z-score in test [7] was -0.0471; in test [9], 0.2; in test [10], -0.0994; in test [11] it was 0.494; in [15], 0.675; in [17], -0.145. Moreover, the composite z-score in test [18] was 0.134; in test [19], 0.266; in test [20], -0.0776. In addition, the z-score in test [8] was 0.009 (inactive); in [12], -0.317 (inactive); in [13], 1.17 (inactive); in test [14] it was 1.38 (inactive); in [16] it was -0.952 (inactive).
